In PubChem BioAssay AID2521 (Sanford-Burnham Center for Chemical Genomics, 2010):
The campaign covered roughly 330,000 compounds. About 1,100 (0.33%) were called active. This is one part of a sample in which actives are shown more often than they occur.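 Rule for the calls: active = inhibition above about 40% at 20 µM (limit read from the data); inactive = the rest.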

molecular target: Apelin receptor (Homo sapiens) (UniProt P35414); test: blockade of apelin-induced APJ beta-arrestin recruitment – CHO-K1 cells, beta-arrestin complementation, luminescence, primary screen (AID 2521); conditions: at 20 µM, hits give high values;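 note: cells challenged with 10 nM apelin-13 agonist together with compound; plate controls were apelin-13 plus DMSO wells for no effect and DMSO wells lacking apelin-13 for full effect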
Sequence (P35414 whole entry, looked up): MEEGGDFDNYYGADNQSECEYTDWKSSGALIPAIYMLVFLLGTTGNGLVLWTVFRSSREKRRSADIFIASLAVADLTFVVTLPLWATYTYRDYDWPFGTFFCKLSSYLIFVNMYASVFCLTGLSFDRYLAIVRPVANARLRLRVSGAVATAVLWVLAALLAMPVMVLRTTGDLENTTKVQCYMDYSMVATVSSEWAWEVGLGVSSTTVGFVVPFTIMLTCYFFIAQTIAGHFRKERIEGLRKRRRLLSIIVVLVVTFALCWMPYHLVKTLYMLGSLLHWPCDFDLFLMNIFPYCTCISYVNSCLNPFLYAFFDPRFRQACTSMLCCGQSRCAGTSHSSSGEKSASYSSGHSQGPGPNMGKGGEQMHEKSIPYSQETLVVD

| Compound | inhibition |
| --- | --- |
| CC(C)(C)OC(=O)C[C@@H]1C/C=C\C[C@@H](CC(=O)NCCO)C(=O)N[C@H](Cc2c[nH]c3ccccc23)COC1=O | 0.599% (inactive) |
| Cc1cc(C=O)c(C)n1-c1ccc(NC2CCCCC2)c([N+](=O)[O-])c1 | 11.5% (inactive) |
| O=C(N=C1SC2CS(=O)(=O)CC2N1c1ccccc1)c1ccccc1 (stereo not drawn) | -0.987% (inactive) |
| C=CCn1c(C(C)NC(=O)CC)nc2ccccc21 (stereo not drawn) | 8.11% (inactive) |
| c1ccc2cc(CCCc3cc4ccccc4cn3)ncc2c1 | 9.5% (inactive) |
| CCOC(=O)C1=C(NC(=S)NC(=O)c2ccccc2)c2ccccc2CC1(C)C | -12.1% (inactive) |
| Brc1cc(Br)c(Oc2cc(Br)c(Br)cc2Br)cc1Br | 11.9% (inactive) |
| Oc1ccc(N=Nc2nccs2)c(O)c1 | 47.6% (active) |
| O=C1C=C(c2ccccc2)CCC1 | 14.7% (inactive) |
| CC(C)(C)c1ccc(NC(=O)COC(=O)CCc2nc3ccccc3c(=O)[nH]2)cc1 | 9.52% (inactive) |
| Cc1nc2nc(CSc3nc4ccccc4s3)cc(=O)n2[nH]1 | -6.29% (inactive) |
| CC1=C(C(=O)Nc2cc(C)ccn2)C(c2cnn(C)c2)C2=C(CC(c3ccccc3)CC2=O)N1 (stereo not drawn) | -2.45% (inactive) |
| CC(Oc1ccccc1F)C(=O)NN (stereo not drawn) | -7.83% (inactive) |
| O=C(Nc1cc(=O)[nH]c2ncnn12)c1ccccc1Cl | 2.3% (inactive) |
| CC(=O)Nc1ccc(NC(=O)CSC2=NS(=O)(=O)c3ccccc3N2)cc1 | 17.4% (inactive) |
| O=C(CSc1cccc2cccnc12)N/N=C/c1cccnc1 | 41.8% (active) |
| COC(=O)c1ccccc1NC(=O)C1CCN(C(=O)N2CCOc3ccccc32)CC1 | 4.33% (inactive) |
| CC(C)C[C@@H](N)c1nnc(SCC(=O)c2ccc(Cl)cc2)o1 | 6.62% (inactive) |
| O=C(O)CC1S/C(=N\N=C/c2ccccc2O)N(c2ccc(O)cc2)C1=O (stereo not drawn) | -8.74% (inactive) |
| Cc1cc(C(=O)CC#N)c(C)n1-c1c(C)n(C)n(-c2ccccc2)c1=O | 9.25% (inactive) |

| Compound | inhibition |
| --- | --- |
| COc1ccc(NC(C)=O)cc1NC(=O)CN1CCN(C2c3ccccc3-c3ccccc32)CC1 | -6.9% (inactive) |
| O=[N+]([O-])c1cc(Cl)cc(/C=N/NC(=S)Nc2cc(S(=O)(=O)N3CCOCC3)ccc2Cl)c1O | 42.1% (active) |
| COc1ccc(-c2csc(NC(=O)COC(=O)Cc3ccc(Cl)cc3Cl)n2)cc1 | 4.6% (inactive) |
| O=S(=O)(c1ccc(NC(=S)NN=C(C2CC2)C2CC2)cc1)N1CCOCC1 | -24.4% (inactive) |
| COc1cc2c(cc1OC)C(C)N(S(=O)(=O)c1cnc(Cl)c(Cl)c1)CC2 (stereo not drawn) | -23.5% (inactive) |
| CC(C)(C)C(=O)OCc1nc(-c2ccc(O)c(O)c2)cs1 | -5.74% (inactive) |
| O=c1ccc2c(-c3ccccc3S(=O)(=O)O)c3ccc(O)c(O)c3oc-2c1O | 49.3% (active) |
| Cc1cccc(-n2c(O)c(C=Nc3ccccc3N)c(=O)[nH]c2=O)c1 | 55.5% (active) |
| COc1ccc(CCNC(=S)NC(=O)/C=C/c2ccc(C)cc2)cc1OC | -38% (inactive) |
| CCCn1nc2cc(C(=O)NCc3ccccc3)ccc2c1OCC | -8.45% (inactive) |
| CN(C)S(=O)(=O)c1cccc(NC(=S)NCc2ccc3c(c2)OCO3)c1 | 3.11% (inactive) |
| CCOC(=O)CN1C(=O)C(=O)c2cc(C)ccc21 | -0.658% (inactive) |
| CCCOc1ccc(N2CC(C(=O)Nc3ccccn3)CC2=O)cc1 (stereo not drawn) | -12.1% (inactive) |
| CSCCC(NC(=O)COc1ccccc1)C(=O)OCCOc1ccc(Br)cc1 (stereo not drawn) | 0.665% (inactive) |
| CN=C1C=C/C(=N/N=c2\ccn(O)cc2C)C=C1C | 46% (active) |
| COCCCNc1nc2ccccc2nc1NS(=O)(=O)c1ccc(F)cc1 | 8.77% (inactive) |
| CC(CN1CCOCC1)OC(=O)c1ccc(C(C)(C)C)cc1 (stereo not drawn) | 77% (active) |
| Cc1cc2c(c(=O)n1C)C(C(C)C)C(C#N)=C(N)O2 (stereo not drawn) | -2.07% (inactive) |
| O=C1Oc2ccccc2C(=O)/C1=C/c1ccccc1O | 3.82% (inactive) |
| CCOC(=O)c1cnc2nc(SCc3ccccc3Cl)[nH]n2c1=O | -11.5% (inactive) |

| Compound | inhibition |
| --- | --- |
| NS(=O)(=O)c1ccc(CCNS(=O)(=O)c2cccc3cccnc23)cc1 | -8.92% (inactive) |
| O=C(NCCCc1ccccc1)C1CCC(=O)N(CCc2ccc(Cl)cc2)C1 (stereo not drawn) | 4.1% (inactive) |
| CN1C=CC=C/C1=C1\SC(=S)N(Cc2ccccc2)C1=O | 3.59% (inactive) |
| Cn1cnc2c1c(=O)n(Cc1c(Cl)cccc1Cl)c(=O)n2C | -5.54% (inactive) |
| O=C(CCc1nc2ccccc2c(=O)[nH]1)OCC(=O)c1cccc(Cl)c1 | 46% (active) |
| CN(C)CCOc1cccc(Br)c1 | 7.12% (inactive) |
| c1ccc(Cc2nn3c(Cn4cnc5ccccc54)nnc3s2)cc1 | 7.67% (inactive) |
| Cc1cccc(N(C(=O)c2ccc(CN3CCOCC3)o2)C(C(=O)NC2CCCCC2)c2ccc(F)cc2)c1 (stereo not drawn) | 0.911% (inactive) |
| COc1ccc(C(=O)NCC(=O)N/N=C/c2cccnc2)cc1 | 4.23% (inactive) |
| CCCCC(=O)Nc1c2c(nn1-c1ccc([N+](=O)[O-])cc1)CS(=O)(=O)C2 | 9.67% (inactive) |
| CC(=O)C1=C(O)C(=O)N(c2ccc(Br)cc2)C1c1ccc([N+](=O)[O-])cc1 (stereo not drawn) | 18.2% (inactive) |
| COc1ccc(OC(C)C(=O)Nc2cccnc2)cc1 (stereo not drawn) | 15.8% (inactive) |
| CSCCC(NC(=O)COc1ccccc1)C(=O)OCCOc1ccc(F)cc1 (stereo not drawn) | 4.85% (inactive) |
| CNC(=O)Nc1cc(C(C)(C)C)no1 | 8.23% (inactive) |
| O=C(CC1SC(=Nc2ccccc2)N(Cc2ccccn2)C1=O)Nc1cccc(Cl)c1 (stereo not drawn) | 0.604% (inactive) |
| CSCCC(NC(=O)COc1ccccc1)C(=O)OCC(=O)c1cc2ccccc2o1 (stereo not drawn) | 56.3% (active) |
| COc1ccc(/C=N/N=C2/C(=O)Nc3ccccc32)cc1O | -11.9% (inactive) |
| CCc1c(C)sc(NC(=O)c2cccs2)c1C(N)=O | 1.68% (inactive) |
